Experimental data from the supplement of paper PMC10849652.
The full data set covers some 8,800 targets. This sample favours those with a hit. About 0.5% of all pairs of compound and target were hits. Unmarked numbers belong to inactive results.

What was measured:
Assay in all cases: log2 fold change, soluble protein after heating vs DMSO (PISA); higher = thermal stabilisation; K562 lysate, 10 uM; active = over 0.2 and 3.5 SD of the protein, either way, in both replicates (recomputed)
[1] = compound: C1=CC=C(C=C1)[C@H](COC2=CC3=C(C=C2)NC(=O)N3)NC(=O)C4=CC=CN(C4=O)CC5=CC(=C(C=C5)F)F
Procedure, shortened: (§1)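 The values are log-two fold changes in thermal stability compared with solvent controls and come from duplicates. They were obtained by TMTpro 16plex LC-MS/MS, with channel sums equalised, on the supernatant after 21,000xg for 90 min. That supernatant came from crude K562 extract at 1 mg/mL protein treated with 10 μM compound for 30 min, heated for 3 min across 48°C-58°C, pooled and brought to 0.5% NP-40 at 4°C.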

[2] = compound: CC1=C(SC2=C1C(=N[C@H](C3=NN=C(N32)C)CC(=O)N)C4=CC=C(C=C4)Cl)C
Procedure, shortened: as §1

[3] = compound: CC1=C2C(=CC=C1)N=C(N(C2=O)C3=CC=CC=C3C)CN4C=NC5=C(N=CN=C54)N
Procedure, shortened: as §1

[4] = compound: Cc1sc2c(c1C)C(c1ccc(Cl)cc1)=N[C@@H](CC(=O)OC(C)(C)C)c1nnc(C)n1-2
Procedure, shortened: as §1

[5] = compound: c1ccc([C@@H]2C[C@H]2NC2CCNCC2)cc1
Procedure, shortened: as §1

Sequence of UniProt Q99643 (Q99643 whole entry, looked up): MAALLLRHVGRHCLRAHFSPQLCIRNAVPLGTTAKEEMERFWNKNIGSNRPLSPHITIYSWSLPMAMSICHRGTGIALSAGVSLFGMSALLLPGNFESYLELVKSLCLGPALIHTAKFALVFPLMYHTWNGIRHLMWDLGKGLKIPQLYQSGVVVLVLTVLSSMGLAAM
Sequence of UniProt Q9P0K7 (Q9P0K7 whole entry, looked up): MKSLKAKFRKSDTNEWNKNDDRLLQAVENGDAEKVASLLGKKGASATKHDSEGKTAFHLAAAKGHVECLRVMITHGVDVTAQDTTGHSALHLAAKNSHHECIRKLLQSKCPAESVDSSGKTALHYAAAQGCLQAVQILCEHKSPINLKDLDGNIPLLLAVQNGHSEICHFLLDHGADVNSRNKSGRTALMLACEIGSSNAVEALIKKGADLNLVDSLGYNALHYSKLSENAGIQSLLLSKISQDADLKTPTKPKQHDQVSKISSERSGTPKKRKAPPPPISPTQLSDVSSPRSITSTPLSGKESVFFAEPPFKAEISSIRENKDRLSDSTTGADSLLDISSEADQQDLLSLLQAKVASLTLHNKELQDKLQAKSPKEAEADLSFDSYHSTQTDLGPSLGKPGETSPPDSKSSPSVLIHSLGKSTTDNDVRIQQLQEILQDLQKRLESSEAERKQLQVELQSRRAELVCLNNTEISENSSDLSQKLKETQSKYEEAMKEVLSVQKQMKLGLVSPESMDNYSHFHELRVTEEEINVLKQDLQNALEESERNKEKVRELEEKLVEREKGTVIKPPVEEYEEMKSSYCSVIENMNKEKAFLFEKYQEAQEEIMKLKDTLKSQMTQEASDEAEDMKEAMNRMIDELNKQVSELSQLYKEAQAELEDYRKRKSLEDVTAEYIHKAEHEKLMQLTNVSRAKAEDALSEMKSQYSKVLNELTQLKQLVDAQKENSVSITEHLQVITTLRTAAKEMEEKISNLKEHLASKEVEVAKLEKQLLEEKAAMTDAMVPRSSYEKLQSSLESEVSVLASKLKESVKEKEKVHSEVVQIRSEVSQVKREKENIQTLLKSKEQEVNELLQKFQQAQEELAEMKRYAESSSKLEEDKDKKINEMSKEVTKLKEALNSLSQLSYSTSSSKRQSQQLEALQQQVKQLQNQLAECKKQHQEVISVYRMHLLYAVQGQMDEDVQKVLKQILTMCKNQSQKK
Sequence of UniProt Q9H7N4 (Q9H7N4 whole entry, looked up): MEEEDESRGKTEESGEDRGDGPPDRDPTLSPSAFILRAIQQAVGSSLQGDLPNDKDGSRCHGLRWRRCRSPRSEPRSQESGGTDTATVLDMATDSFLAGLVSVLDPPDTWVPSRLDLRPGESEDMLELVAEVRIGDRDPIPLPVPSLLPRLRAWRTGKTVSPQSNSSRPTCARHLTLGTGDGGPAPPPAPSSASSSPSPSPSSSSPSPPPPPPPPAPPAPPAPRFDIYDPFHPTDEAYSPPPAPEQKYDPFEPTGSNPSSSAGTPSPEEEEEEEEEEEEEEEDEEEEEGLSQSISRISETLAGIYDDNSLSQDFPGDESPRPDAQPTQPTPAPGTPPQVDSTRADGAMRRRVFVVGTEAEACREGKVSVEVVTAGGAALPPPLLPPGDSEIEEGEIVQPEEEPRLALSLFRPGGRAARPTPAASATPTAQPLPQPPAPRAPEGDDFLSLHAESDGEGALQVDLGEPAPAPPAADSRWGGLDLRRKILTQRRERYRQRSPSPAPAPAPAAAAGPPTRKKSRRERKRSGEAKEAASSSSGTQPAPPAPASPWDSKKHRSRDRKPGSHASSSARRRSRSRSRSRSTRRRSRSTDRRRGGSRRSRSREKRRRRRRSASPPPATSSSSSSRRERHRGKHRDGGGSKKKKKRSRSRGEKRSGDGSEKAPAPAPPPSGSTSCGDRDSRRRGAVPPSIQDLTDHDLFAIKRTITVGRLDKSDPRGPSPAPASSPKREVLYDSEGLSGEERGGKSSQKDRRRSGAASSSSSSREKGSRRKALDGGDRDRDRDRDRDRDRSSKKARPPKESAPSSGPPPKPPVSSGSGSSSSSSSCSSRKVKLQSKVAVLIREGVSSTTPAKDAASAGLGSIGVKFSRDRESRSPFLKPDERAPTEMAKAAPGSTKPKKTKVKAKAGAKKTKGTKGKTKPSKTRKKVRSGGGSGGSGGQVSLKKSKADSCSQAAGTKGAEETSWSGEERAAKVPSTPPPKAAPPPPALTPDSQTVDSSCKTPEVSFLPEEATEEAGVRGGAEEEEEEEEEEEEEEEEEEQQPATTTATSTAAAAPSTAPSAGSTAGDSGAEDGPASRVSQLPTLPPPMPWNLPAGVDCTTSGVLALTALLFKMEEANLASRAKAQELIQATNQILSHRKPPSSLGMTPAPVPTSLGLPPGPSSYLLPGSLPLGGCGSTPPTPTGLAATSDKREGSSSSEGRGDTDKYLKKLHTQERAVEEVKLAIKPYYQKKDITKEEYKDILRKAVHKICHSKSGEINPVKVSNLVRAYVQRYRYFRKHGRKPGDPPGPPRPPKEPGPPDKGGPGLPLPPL
Sequence of UniProt Q9Y3T6 (Q9Y3T6 whole entry, looked up, one chain of several): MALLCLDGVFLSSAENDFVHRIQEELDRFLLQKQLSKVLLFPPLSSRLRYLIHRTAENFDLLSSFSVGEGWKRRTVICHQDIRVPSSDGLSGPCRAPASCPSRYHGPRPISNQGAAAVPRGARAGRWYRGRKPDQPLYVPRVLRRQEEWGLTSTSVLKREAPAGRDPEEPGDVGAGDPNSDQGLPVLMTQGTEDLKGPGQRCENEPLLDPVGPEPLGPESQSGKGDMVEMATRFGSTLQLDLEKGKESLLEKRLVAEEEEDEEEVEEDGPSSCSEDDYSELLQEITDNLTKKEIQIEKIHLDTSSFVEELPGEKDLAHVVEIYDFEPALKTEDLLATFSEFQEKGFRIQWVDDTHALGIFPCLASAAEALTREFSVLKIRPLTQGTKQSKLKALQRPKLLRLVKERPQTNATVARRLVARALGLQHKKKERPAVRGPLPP
Sequence of UniProt Q99442 (Q99442 whole entry, looked up): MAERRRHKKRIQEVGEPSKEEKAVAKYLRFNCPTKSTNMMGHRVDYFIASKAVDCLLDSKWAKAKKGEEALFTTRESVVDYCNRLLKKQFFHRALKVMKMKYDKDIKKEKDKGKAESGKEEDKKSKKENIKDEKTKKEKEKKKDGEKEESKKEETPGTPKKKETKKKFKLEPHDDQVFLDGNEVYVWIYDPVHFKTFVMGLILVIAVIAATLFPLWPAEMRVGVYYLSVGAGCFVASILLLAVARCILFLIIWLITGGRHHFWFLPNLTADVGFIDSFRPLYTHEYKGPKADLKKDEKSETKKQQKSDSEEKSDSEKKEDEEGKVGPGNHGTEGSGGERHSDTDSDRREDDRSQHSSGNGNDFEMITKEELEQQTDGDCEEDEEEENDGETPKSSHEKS
Sequence of UniProt Q92930 (Q92930 whole entry, looked up): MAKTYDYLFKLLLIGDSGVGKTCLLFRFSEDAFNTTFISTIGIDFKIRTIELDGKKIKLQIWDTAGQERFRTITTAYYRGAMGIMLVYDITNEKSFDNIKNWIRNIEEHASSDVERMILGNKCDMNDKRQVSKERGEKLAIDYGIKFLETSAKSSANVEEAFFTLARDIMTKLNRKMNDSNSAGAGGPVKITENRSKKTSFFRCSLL
Sequence of UniProt Q13546 (Q13546 whole entry, looked up): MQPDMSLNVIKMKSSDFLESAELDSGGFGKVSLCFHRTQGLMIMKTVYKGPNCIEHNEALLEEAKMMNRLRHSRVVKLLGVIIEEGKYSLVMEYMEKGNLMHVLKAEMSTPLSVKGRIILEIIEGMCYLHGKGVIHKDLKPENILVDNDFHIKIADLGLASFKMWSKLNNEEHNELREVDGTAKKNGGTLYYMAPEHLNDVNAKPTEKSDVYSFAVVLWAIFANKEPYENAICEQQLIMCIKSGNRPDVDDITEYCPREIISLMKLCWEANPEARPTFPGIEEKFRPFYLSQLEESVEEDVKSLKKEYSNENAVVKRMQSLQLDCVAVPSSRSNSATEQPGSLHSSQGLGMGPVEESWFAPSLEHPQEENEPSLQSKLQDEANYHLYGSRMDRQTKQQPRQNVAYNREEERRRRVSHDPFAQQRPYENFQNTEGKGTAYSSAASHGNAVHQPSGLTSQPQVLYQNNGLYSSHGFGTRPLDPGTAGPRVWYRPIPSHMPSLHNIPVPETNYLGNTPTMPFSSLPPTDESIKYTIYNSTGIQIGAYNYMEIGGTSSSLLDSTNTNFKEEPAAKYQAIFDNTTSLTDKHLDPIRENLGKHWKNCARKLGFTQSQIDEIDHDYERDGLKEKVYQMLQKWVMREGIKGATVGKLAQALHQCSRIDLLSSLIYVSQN
Sequence of UniProt Q6PCD5 (Q6PCD5 whole entry, looked up): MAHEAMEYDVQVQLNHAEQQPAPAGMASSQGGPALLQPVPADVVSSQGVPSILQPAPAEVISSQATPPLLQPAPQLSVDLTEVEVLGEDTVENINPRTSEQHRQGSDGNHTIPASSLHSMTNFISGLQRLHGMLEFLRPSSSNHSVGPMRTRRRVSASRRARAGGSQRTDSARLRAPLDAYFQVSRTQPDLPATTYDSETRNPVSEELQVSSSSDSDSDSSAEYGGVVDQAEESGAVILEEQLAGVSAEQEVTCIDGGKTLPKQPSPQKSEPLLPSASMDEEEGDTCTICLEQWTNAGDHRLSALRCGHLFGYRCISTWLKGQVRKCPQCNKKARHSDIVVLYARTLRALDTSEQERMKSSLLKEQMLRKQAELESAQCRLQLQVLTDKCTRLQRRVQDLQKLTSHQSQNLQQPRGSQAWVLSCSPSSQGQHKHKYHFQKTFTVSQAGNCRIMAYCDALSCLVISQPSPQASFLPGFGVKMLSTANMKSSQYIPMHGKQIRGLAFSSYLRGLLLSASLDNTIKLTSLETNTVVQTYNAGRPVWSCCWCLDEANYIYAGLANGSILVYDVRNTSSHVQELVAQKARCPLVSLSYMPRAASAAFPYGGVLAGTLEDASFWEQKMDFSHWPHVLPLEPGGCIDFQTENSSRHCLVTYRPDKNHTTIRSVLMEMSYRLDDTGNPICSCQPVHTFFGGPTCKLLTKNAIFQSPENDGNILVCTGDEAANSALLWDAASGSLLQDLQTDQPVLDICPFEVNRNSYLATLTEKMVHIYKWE

Target | log2 fold change [1] | log2 fold change [2] | log2 fold change [3] | log2 fold change [4] | log2 fold change [5]
RFWD3 (UniProt Q6PCD5) | -0.058 | 0.132 | 0 | -0.072 | 0.049
SCAF1 (UniProt Q9H7N4) | 0.112 | -0.492 (active) | 0.002 | -0.007 | 0.019
RBM4 (UniProt Q9BWF3) | 0 | 0.016 | 0.022 | 0.03 | -0.007
SESN2 (UniProt P58004) | -0.074 | 0.01 | -0.025 | -0.004 | -0.01
RMC1 (UniProt Q96DM3) | -0.013 | 0.018 | -0.052 | 0.05 | 0.007
SDHC (UniProt Q99643) | -0.045 | -0.016 | 0.035 | -0.085 | -0.09
RAB8B (UniProt Q92930) | -0.067 | 0.013 | -0.041 | -0.012 | 0.146
RANBP6 (UniProt O60518) | 0.013 | -0.047 | 0.046 | 0.074 | 0.005
RAI14 isoform 2 (UniProt Q9P0K7) | 0.002 | -0.052 | -0.02 | -0.041 | -0.033
SEC62 (UniProt Q99442) | 0.059 | -0.017 | 0.015 | 0.043 | -0.023
RCAN1 (UniProt P53805) | 0.141 | -0.074 | -0.063 | -0.026 | 0.026
R3HCC1 (UniProt Q9Y3T6) | 0.014 | 0.015 | 0.006 | -0.014 | -0.047
RIPK1 (UniProt Q13546) | -0.019 | -0.015 | -0.009 | -0.04 | -0.021
RECQL4 (UniProt O94761) | 0.002 | -0.012 | 0.073 | -0.011 | 0.154
